About 350 (8.8%) of roughly 4,000 compounds were called active.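 The calls were made as follows: active = calcium fluorescence ratio at least three times the spread of buffer wells, meaning a non-specific response in parental cells; inactive = the rest.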 Not all results are given here.

The assay in a line: calcium response in parental HEK293 cells, primary screen, counter-screen for MrgX1 agonist project, cell-based, Fluo-4 calcium flux, duplicate, agonist mode (AID 624115). Particulars: parental HEK293, Fluo-4 calcium fluorescence (FDSS), at 10 µM; stronger effect = higher value.
With `Cc1cc(C)cc(NC(=S)NCCc2c[nH]c3ccccc23)c1`, the fluorescence ratio F(max-min)/F0 entry is “inactive”. Take `CN(C)CCn1c(=S)[nH]c2ccc(Cl)cc2c1=O`: the fluorescence ratio F(max-min)/F0 result was “inactive”. On to `CCCCCCCCCCOC(=O)Cn1c(COc2cccc(OC)c2)[n+](C)c2ccccc21`, for which the fluorescence ratio F(max-min)/F0 entry was “inactive”. For the compound `CCOC(=O)Cc1csc(SCc2cc(=O)oc3cc(O)ccc23)n1`, the fluorescence ratio F(max-min)/F0 result is “inactive”. With `CCNC(=O)c1c(O)c2cccc3c2n(c1=O)CC3` the entry was “inactive”; with `COc1ccc2c(c1)OC(O)(C(F)(F)C(F)F)CC2=O` (stereo not drawn), 87.4 (active).

Turning to `COC(=O)c1sccc1NS(=O)(=O)c1ccc(F)cc1F`, the fluorescence ratio F(max-min)/F0 entry was “inactive”. For `COc1ccc(S(=O)(=O)N2CCOCC2)c(C)c1C`, the fluorescence ratio F(max-min)/F0 entry was “inactive”. Regarding `O=c1cc(CSc2ccccn2)nc(N2CCN(c3ccccc3)CC2)[nH]1`, the fluorescence ratio F(max-min)/F0 result was “inactive”. As to `CC1(C(=O)O)CCC(C(=O)Nc2ccc(Cl)c(Cl)c2)C1(C)C` (stereo not drawn), the fluorescence ratio F(max-min)/F0 was 47.3 (active). The entry for `Cc1ccc(Cc2cnc(N)s2)o1` is “inactive”; for `Cc1ccc(C(C(=O)NC2CCCCC2)N(C(=O)c2csnn2)C2CC2)o1` (stereo not drawn) it is “inactive”. For the compound `O=c1c2cc(Br)ccc2nc(-c2cccc(Cl)c2)n1O`, the fluorescence ratio F(max-min)/F0 was 90.3 (active).

With `COc1ccc(C(=O)NC(=S)NC2CCCCC2)cc1`, the fluorescence ratio F(max-min)/F0 result was “inactive”. As to `O=C(c1cccs1)C1C(c2ccc(Br)cc2)NC(=S)NC1(O)C(F)(F)F` (stereo not drawn), the fluorescence ratio F(max-min)/F0 result was “inactive”. The entry for `Cc1ccc(C(=O)COC(=O)CCN2C(=O)C3C4CC(C(Br)C4Br)C3C2=O)cc1` (stereo not drawn) is “inactive”.

Consider `Fc1cccc(Cl)c1COc1ccc(-c2nnco2)cc1`, for which the fluorescence ratio F(max-min)/F0 entry is “inactive”.

In the case of `Cc1ccc2nc(-c3ccc(NC(=O)CN(C)S(=O)(=O)c4ccccc4)cc3)sc2c1`, the fluorescence ratio F(max-min)/F0 result was “inactive”.

For the compound `O=C(C1CCN(S(=O)(=O)c2cnc[nH]2)CC1)N1CCN(Cc2ccc3c(c2)OCO3)CC1`, the fluorescence ratio F(max-min)/F0 result was “inactive”. `Cc1cccc(Cn2cnc3c(N)c(C)c(C)cc32)c1`: the fluorescence ratio F(max-min)/F0 result was “inactive”. For `Cc1cc2ncn(CCCCOc3ccccc3)c2cc1C`, the fluorescence ratio F(max-min)/F0 result is “inactive”. With `CCc1ccc(N(CC(=O)Nc2sc3c(c2C(=O)OC)CCCC3)S(C)(=O)=O)cc1` the entry was “inactive”; with `COc1ccc(-c2cc(C(F)(F)F)nc(S(C)(=O)=O)n2)cc1OC`, “inactive”; with `O=C(Nc1ccc(Br)cc1F)C1CC(=O)N(C2CCCCC2)C1` (stereo not drawn), “inactive”. Consider `c1ccc(-c2[nH]ncc2-c2nc3ccccc3[nH]2)cc1`, for which the fluorescence ratio F(max-min)/F0 entry was “inactive”.

For `CCc1nnc(NC(=O)CSc2nc3c(c(=O)n2-c2ccccc2OC)SCC3)s1`, the fluorescence ratio F(max-min)/F0 result is “inactive”.

As to `Cc1ccnc(-n2sc3ccccc3c2=O)n1`, the fluorescence ratio F(max-min)/F0 entry was “inactive”. For `COc1ccc(Nc2nnc(C)c3ccccc23)cc1`, the fluorescence ratio F(max-min)/F0 entry is “inactive”. With `CC(=O)N(C)c1ccc(NC(=O)C(F)(F)F)cc1`, the fluorescence ratio F(max-min)/F0 result was “inactive”. Turning to `COc1cccc(CCNC(=O)COc2cccc3c2OC(C)(C)C3)c1`, the fluorescence ratio F(max-min)/F0 result is “inactive”.

Consider `O=C1C(=O)N(CC2COc3ccccc3O2)c2ccccc21` (stereo not drawn), for which the fluorescence ratio F(max-min)/F0 is 64.3 (active). For `OCc1ccc(OCCCOc2cccc3cccnc23)cc1`, the fluorescence ratio F(max-min)/F0 entry was “inactive”. With `O=C(c1cccc(S(=O)(=O)Nc2ccccc2Cl)c1)N1CCN(C(=O)c2ccco2)CC1`, the fluorescence ratio F(max-min)/F0 result was “inactive”.

In the case of `CCOCc1nnc(NC(=O)CCC2CCCCC2)s1`, the fluorescence ratio F(max-min)/F0 result was “inactive”.

For `O=C(CC(O)(C(F)(F)F)C(F)(F)F)Nc1ccc(Cl)c(Cl)c1`, the fluorescence ratio F(max-min)/F0 is 45.3 (active). The entry for `COc1cccc(CNC(=O)C2CCN(S(=O)(=O)c3cccc4cccnc34)CC2)c1` is “inactive”; for `COc1ccc(C(=O)NC(=S)NNC(=O)CCc2ccccc2)cc1` it is 101 (active). As for `CC(C)(C)n1c(=O)[nH]c2c(c1=O)CCC2`, the fluorescence ratio F(max-min)/F0 entry was “inactive”. Take `O=C(COc1ccc(Cl)cc1)NC(=S)Nc1ccccc1N1CCOCC1`: the fluorescence ratio F(max-min)/F0 result was “inactive”.

With `CCOc1ccc(NC(=O)N2CC=C(n3c(=O)[nH]c4ccccc43)CC2)cc1`, the fluorescence ratio F(max-min)/F0 result is “inactive”. Consider `Cc1ccc2cc(/C=N/Nc3ccc(C(=O)O)cc3)c(Cl)nc2c1`, for which the fluorescence ratio F(max-min)/F0 entry is “inactive”. As for `COc1ccc(C(=O)NC2CCCc3c2cnn3-c2cccc(C)c2C)c(OC)n1` (stereo not drawn), the fluorescence ratio F(max-min)/F0 result is “inactive”.

For the compound `C=CCNC(=O)c1cc(-c2ccccc2O)on1`, the fluorescence ratio F(max-min)/F0 result is “inactive”. On to `O=C1Cc2ccccc2Sc2ccc(Cl)cc21`, for which the fluorescence ratio F(max-min)/F0 entry was “inactive”. The entry for `O=C(c1ccc(OC2CCN(C(=O)c3cccnc3)CC2)cc1)N1CCCCCC1` is “inactive”; for `Cc1ccc2nc(Nc3ccccc3)cc(C)c2c1` it is “inactive”; for `CN(CC(=O)Nc1ccccc1Cl)C(=O)COc1cccc2c1OC(C)(C)C2` it is “inactive”. Turning to `CCN(CC)CC(=O)Nc1nn(-c2ccccc2)nc1C(N)=O`, the fluorescence ratio F(max-min)/F0 result is “inactive”. The figure for `Cc1[nH][nH]c(=O)c1C(c1ccc(-c2ccc(Cl)cc2)o1)c1c(C)[nH][nH]c1=O` is 48.2 (active); for `COC(=O)c1c(NC(=O)CN(c2ccc(C)c(C)c2)S(C)(=O)=O)sc2c1CCCC2` it is “inactive”. Turning to `CCOC(=O)c1[nH]c2ccc(C)cc2c1N=C(C)N(C)C`, the fluorescence ratio F(max-min)/F0 was 46.4 (active). As for `COCc1nnc(NC(=O)c2ccc3c(c2)OCO3)s1`, the fluorescence ratio F(max-min)/F0 entry was “inactive”.

For `Cc1ccnc(NC(=O)C(C)N2C(=O)c3ccccc3C2=O)c1` (stereo not drawn), the fluorescence ratio F(max-min)/F0 result was “inactive”. For the compound `CCSc1nsc(NC(=O)Nc2cccc(C(C)=O)c2)n1`, the fluorescence ratio F(max-min)/F0 result was “inactive”. For the compound `Cc1c(C(=O)N2CCN(c3ccc(F)cc3)CC2)oc2c1C(=O)CCC2`, the fluorescence ratio F(max-min)/F0 entry is “inactive”. With `Cc1cc(=O)oc2cc(NC(=O)C3CC(=O)N(Cc4ccccc4)C3)ccc12` (stereo not drawn), the fluorescence ratio F(max-min)/F0 result is “inactive”. On to `Cc1cc(C)n(CCNC(=O)CC2C(=O)NCCN2Cc2ccc(C)o2)n1` (stereo not drawn), for which the fluorescence ratio F(max-min)/F0 entry is “inactive”. With `C(=N\n1cnnc1)/c1cccnc1` the entry was “inactive”. Regarding `COc1ccc(OC)c(Nc2nc3ccccc3n3cnnc23)c1`, the fluorescence ratio F(max-min)/F0 entry is “inactive”. In the case of `CCOC(=O)C1=C(O)CSC1=Nc1cccc(Cl)c1`, the fluorescence ratio F(max-min)/F0 entry is “inactive”. With `Cc1ccc(-c2nn(C(C)(C)C)c3ncnc(N)c23)cc1` the entry was “inactive”; with `CCOC(=O)CNC(=O)CSc1nc2cccnc2n1CC`, “inactive”.

`O=C(CN1CCN(c2ccccn2)CC1)NC1CCCCC1`: the fluorescence ratio F(max-min)/F0 entry is “inactive”. The entry for `O=C(Cn1c(-c2cncs2)nc2ccccc21)NC1CCCC1` is “inactive”.

In the case of `COc1ccc(NC(=O)c2cc(-c3ccc(C)o3)nc3ccccc23)cc1`, the fluorescence ratio F(max-min)/F0 result was “inactive”. `Cc1ccc(-n2[nH]c(C)c(/C=N/N3C(=O)c4cccc5cccc(c45)C3=O)c2=O)cc1`: the fluorescence ratio F(max-min)/F0 is 110 (active). On to `CCOc1ccc(C2=CC(c3ccccc3)n3ncnc3N2)cc1` (stereo not drawn), for which the fluorescence ratio F(max-min)/F0 entry is “inactive”. Take `Cc1nn(-c2ccccc2)c(C)c1NC(=O)COc1ccc(Cl)cc1Cl`: the fluorescence ratio F(max-min)/F0 entry is “inactive”.

As for `Cc1ccc2nc(-c3ccc(NC(=O)c4cccnc4)cc3)oc2c1`, the fluorescence ratio F(max-min)/F0 result was “inactive”. On to `Cc1ccc(S(=O)(=O)N(C)c2nc3ccccc3n3c(C(C)C)nnc23)cc1`, for which the fluorescence ratio F(max-min)/F0 result was “inactive”. As to `O=C(NC1CCCCC1)C1c2ccccc2C(=O)N1Cc1ccco1` (stereo not drawn), the fluorescence ratio F(max-min)/F0 entry is “inactive”.

Consider `Cc1ccc(NC2(C#N)C(=O)Nc3ccccc32)cc1` (stereo not drawn), for which the fluorescence ratio F(max-min)/F0 result was “inactive”. In the case of `COc1ccc(C(=O)NNC(=S)NC(=O)c2ccccc2)cc1`, the fluorescence ratio F(max-min)/F0 is 130 (active).

The values above are taken from PubChem BioAssay AID624115 (Johns Hopkins Ion Channel Center, 2012).
